Measured values: PubChem BioAssay (EPA / NIEHS)
Inconclusive results are not listed. Activity calls are given as the source filed them. How the source made its calls, unless noted: active means hit-call score of the fitted dose curve at least 0.9, where 1 is the maximum; inactive means score below 0.9.

Experiments:
[1] = read-out: Tissue Factor, F3 (gene 2152); experiment: BSK_LPS_TissueFactor: BioMAP Diversity Plus: LPS Assay for Tissue Factor Biomarker Activity (AID 2283084); conditions: primary human HUVEC with PBMC; actives raise or lower the signal
In short: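 In this co-culture system of umbilical vein endothelium with PBMC, stimulated with LPS, cell-surface CD142 is detected by ELISA at 24 h. Endpoint values derive from bidirectional fitting, DMSO serving as baseline.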

[2] = read-out: Tumor necrosis factor (Homo sapiens) (UniProt P01375); experiment: BSK_LPS_TNFa: BioMAP Diversity Plus: LPS Assay for Tumour Necrosis Factor alpha (TNFa) Biomarker Activity (AID 2283085); conditions: primary human HUVEC with PBMC; actives raise or lower the signal;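 on AC50: TNFa protein level quantified by ELISA in the co-culture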
In short: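 Cells (umbilical vein endothelium plus peripheral blood mononuclear cells) were dosed with chemical, incubated 24 h, then TNFa was quantified by ELISA; values derive from bidirectional fitting with DMSO as baseline.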

[3] = read-out: Vascular cell adhesion molecule 1 (VCAM1), VCAM1 (gene 7412); experiment: BSK_LPS_VCAM1: BioMAP Diversity Plus: LPS Assay for Vascular cell adhesion molecule 1 (VCAM1) Biomarker Activity (AID 2283086); conditions: primary human HUVEC with PBMC; actives raise or lower the signal
In short: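 Cells are dosed in an LPS-stimulated endothelial/mononuclear co-culture and, after 24 h, VCAM-1 is quantified by ELISA. Activity in either direction is fitted relative to the DMSO negative control.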

CD38, CD38 (gene 952) = experiment: BSK_SAg_CD38: BioMAP Diversity Plus: SAg Assay for CD38 Biomarker Activity (AID 2283087); conditions: primary human HUVEC with PBMC; actives raise or lower the signal
In short: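 CD38 quantified by ELISA (fluorescence) in a superantigen-activated endothelial cell–PBMC co-culture at 24 h post-dose. Activity fitted in both directions relative to DMSO; parallel SRB and Alamar Blue cytotoxicity read-outs.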

CD40, CD40 (gene 958) = experiment: BSK_SAg_CD40: BioMAP Diversity Plus: SAg Assay for CD40 Biomarker Activity (AID 2283088); conditions: primary human HUVEC with PBMC; actives raise or lower the signal
In short: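 Fluorescence ELISA read-out of CD40 from umbilical vein endothelium plus peripheral blood mononuclear cells, sampled 24 h after dosing. Values come from bidirectional curve fitting with DMSO as baseline.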

CD69, CD69 (gene 969) = experiment: BSK_SAg_CD69: BioMAP Diversity Plus: SAg Assay for CD69 Biomarker Activity (AID 2283089); conditions: primary human HUVEC with PBMC; actives raise or lower the signal;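 on AC50: cell surface CD69 protein quantified by ELISA with fluorescence detection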
In short: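 ELISA, fluorescence read-out: CD69 on human umbilical vein endothelial cell + PBMC co-culture, 24 h post-dosing. Gain or loss of signal fitted bidirectionally against DMSO baseline.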

[4] = read-out: Monocyte Chemoattractant Protein-1 (MCP1), CCL2 (gene 6347); experiment: BSK_SAg_MCP1: BioMAP Diversity Plus: SAg Assay for Monocyte Chemoattractant Protein-1 (MCP1) Biomarker Activity (AID 2283090); conditions: primary human HUVEC with PBMC; actives raise or lower the signal
In short: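 Values derive from bidirectional fitting of ELISA-measured MCP1 against DMSO controls. Readings were taken 24 h after dosing human vascular endothelial cells co-cultured with peripheral blood mononuclear cells under superantigen stimulation.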

[5] = read-out: E-selectin (Homo sapiens) (UniProt P16581); experiment: BSK_SAg_Eselectin: BioMAP Diversity Plus: SAg Assay for Eselectin Biomarker Activity (AID 2283091); conditions: primary human HUVEC with PBMC; actives raise or lower the signal
In short: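 Primary human endothelial cells and peripheral blood mononuclear cells were co-cultured and exposed to chemical for 24 hours. E-selectin levels were then quantified by ELISA, with bidirectional curve fitting normalised to DMSO controls.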

[6] = read-out: Monokine induced gamma interferon (MIG), CXCL9 (gene 4283); experiment: BSK_SAg_MIG: BioMAP Diversity Plus: SAg Assay for Monokine induced gamma interferon (MIG) Biomarker Activity (AID 2283092); conditions: primary human HUVEC with PBMC; actives raise or lower the signal
In short: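 ELISA readout of MIG/CXCL9; primary human umbilical vein endothelial cells co-cultured with peripheral blood mononuclear cells; 24 h post-dose; gain/loss fit vs DMSO baseline.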

[7] = BSK_SAg_PBMCCytotoxicity: PBMC Cytotoxicity Assessment in the BioMAP Diversity Plus: SAg Assay (AID 2283093); conditions: primary human HUVEC with PBMC;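 further: PBMC viability measured as Alamar Blue reduction fluorescence at 546/580 nm; fitted both ways against DMSO so a hit may be loss or gain of signal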;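 on AC50: PBMC superantigen activated with SEB plus TSST-1 one hour after compound addition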
In short: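 Alamar Blue reduction (6 h, 546/580 nm) reports PBMC cytotoxicity after 90 h superantigen activation (SEB, TSST-1; 20 ng/mL final each) with 1 h compound pre-treatment. Gain or loss of signal fitted versus DMSO.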

[8] = read-out: Interleukin-8 (IL8), CXCL8 (gene 3576); experiment: BSK_SAg_IL8: BioMAP Diversity Plus: SAg Assay for Interleukin-8 (IL8) Biomarker Activity (AID 2283094); conditions: primary human HUVEC with PBMC; actives raise or lower the signal
In short: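 Chemicals were dosed onto a human endothelial–PBMC co-culture, and IL-8 was quantified by ELISA after 24 h. Both increases and decreases were fitted relative to DMSO.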

[9] = BSK_SAg_Proliferation: Cell Proliferation Assessment in the BioMAP Diversity Plus: SAg Assay (AID 2283095); conditions: primary human HUVEC with PBMC;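 further: relative cell number as total protein by SRB absorbance in sub-confluent culture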
In short: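 Absorbance of sulforhodamine B at 560 nm reports total protein in a human vascular endothelial/PBMC co-culture after 96 h chemical exposure. Gain or loss of signal is fitted in both directions against DMSO.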

[10] = BSK_SAg_SRB: Viability Assessment in the BioMAP Diversity Plus: SAg Assay (AID 2283096); conditions: primary human HUVEC with PBMC;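 further: cells read one day after compound addition; hits may be either gain or loss of signal compared with DMSO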
In short: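 This overt-cytotoxicity endpoint quantifies protein in human endothelial/PBMC co-cultures at 24 h using SRB absorbance (560 nm) after trichloroacetic acid fixation. Values reflect signal change from the DMSO negative control, fitted bidirectionally.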

[11] = read-out: Macrophage colony-stimulating factor (MCSF), CSF1 (gene 1435); experiment: BSK_LPS_MCSF: BioMAP Diversity Plus: LPS Assay for Macrophage colony-stimulating factor (MCSF) Biomarker Activity (AID 2283083); conditions: primary human HUVEC with PBMC; actives raise or lower the signal
In short: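 Compound is added to a human vascular primary co-culture of umbilical vein endothelium and blood mononuclear cells. After 24 h, M-CSF is quantified by ELISA. Signal changes are fitted in both directions against DMSO.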

[12] = molecular target: human CYP2C9, CYP2C9 (gene 1559) (UniProt P11712); experiment: NVS_ADME_hCYP2C9: NovaScreen (NVS) CYP450-related Enzyme Activity (ADME) Assay for human CYP2C9 (AID 2283108; active means hit-call score of the fitted dose curve at least 0.9, where 1 is the maximum)
In short: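 Cell-free assay of recombinant human CYP2C9 produced in Sf9 cells, with enzyme activity read by fluorescence intensity 0.75 h after compound addition. Loss of signal versus an acetonitrile negative control indicates inhibition. Primary screen used 10 uM in duplicate; actives were retested in concentration series.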

Measured: AC50

Sequence of E-selectin (Homo sapiens) (P16581 whole entry, looked up): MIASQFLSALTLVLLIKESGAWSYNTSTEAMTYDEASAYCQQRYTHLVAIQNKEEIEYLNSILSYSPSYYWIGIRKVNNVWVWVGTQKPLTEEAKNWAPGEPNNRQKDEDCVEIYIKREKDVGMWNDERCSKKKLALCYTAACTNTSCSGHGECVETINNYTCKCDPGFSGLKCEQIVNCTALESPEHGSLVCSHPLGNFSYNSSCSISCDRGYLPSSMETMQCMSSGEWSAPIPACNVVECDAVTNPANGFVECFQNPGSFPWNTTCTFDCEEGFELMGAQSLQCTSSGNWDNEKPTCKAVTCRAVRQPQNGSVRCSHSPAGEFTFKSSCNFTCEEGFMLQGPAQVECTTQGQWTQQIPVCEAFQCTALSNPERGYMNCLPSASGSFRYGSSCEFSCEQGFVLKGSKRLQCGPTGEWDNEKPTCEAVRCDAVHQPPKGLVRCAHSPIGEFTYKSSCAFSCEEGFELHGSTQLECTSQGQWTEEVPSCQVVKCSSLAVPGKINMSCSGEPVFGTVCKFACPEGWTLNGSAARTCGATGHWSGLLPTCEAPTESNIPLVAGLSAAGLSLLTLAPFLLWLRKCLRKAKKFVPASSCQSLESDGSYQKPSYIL
Sequence of Tumor necrosis factor (Homo sapiens) (P01375 whole entry, looked up): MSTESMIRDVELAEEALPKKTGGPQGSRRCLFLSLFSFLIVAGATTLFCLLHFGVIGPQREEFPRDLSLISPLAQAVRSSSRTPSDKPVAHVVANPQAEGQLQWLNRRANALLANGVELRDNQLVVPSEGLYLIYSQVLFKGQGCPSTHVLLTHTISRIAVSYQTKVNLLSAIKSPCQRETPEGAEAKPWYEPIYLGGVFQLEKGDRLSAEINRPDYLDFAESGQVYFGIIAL
Sequence of human CYP2C9, CYP2C9 (gene 1559) (P11712 whole entry, looked up): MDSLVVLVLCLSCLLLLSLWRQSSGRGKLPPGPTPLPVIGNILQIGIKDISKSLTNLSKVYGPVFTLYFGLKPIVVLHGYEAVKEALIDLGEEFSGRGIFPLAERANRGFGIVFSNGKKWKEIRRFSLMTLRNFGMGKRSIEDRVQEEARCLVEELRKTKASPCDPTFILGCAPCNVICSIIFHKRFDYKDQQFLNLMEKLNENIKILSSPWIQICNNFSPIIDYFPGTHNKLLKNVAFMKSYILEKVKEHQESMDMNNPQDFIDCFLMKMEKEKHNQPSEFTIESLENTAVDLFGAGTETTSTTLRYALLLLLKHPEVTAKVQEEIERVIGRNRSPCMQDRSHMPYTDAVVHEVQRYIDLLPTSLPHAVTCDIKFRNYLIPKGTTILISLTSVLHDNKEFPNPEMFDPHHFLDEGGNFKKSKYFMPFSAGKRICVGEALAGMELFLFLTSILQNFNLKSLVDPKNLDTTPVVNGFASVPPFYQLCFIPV

CN(C)CCOC(c1ccccc1)c1ccccc1
inactive: [1] | [2] | [3] | CD38, CD38 (gene 952) | CD40, CD40 (gene 958) | CD69, CD69 (gene 969) | [4] | [5] | [6] | [7] | [8] | [9] | [10]

OCCN1CN(CCO)CN(CCO)C1
active: [11] 25.7 µM | [1] 20 µM | [2] 36.6 µM | [3] 31.1 µM | CD38, CD38 (gene 952) 31.6 µM | CD40, CD40 (gene 958) 31.1 µM | CD69, CD69 (gene 969) 38.7 µM | [4] 20 µM | [5] 20 µM | [6] 33.1 µM | [7] 27 µM | [8] 13.1 µM | [9] 26 µM | [10] 33.4 µM

Clc1ccc(Nc2nnc(Cc3ccncc3)c3ccccc23)cc1
inactive: [11] | [1] | [2] | [3] | CD38, CD38 (gene 952) | CD40, CD40 (gene 958) | CD69, CD69 (gene 969) | [4] | [5] | [6] | [7] | [8] | [9] | [10]

CC1=NN(c2ccccc2)C(=O)C1
active: [12] 3.06 µM
inactive: [11] | [1] | [2] | [3] | CD38, CD38 (gene 952) | CD40, CD40 (gene 958) | CD69, CD69 (gene 969) | [4] | [5] | [6] | [7] | [8] | [9] | [10]

NC(=NCCCCCCN=C(N)/N=C(\N)Nc1ccc(Cl)cc1)/N=C(\N)Nc1ccc(Cl)cc1
active: [11] 4.92 µM | [1] 4.98 µM | [2] 20.5 µM | [3] 6.08 µM | CD38, CD38 (gene 952) 8.71 µM | CD40, CD40 (gene 958) 5.1 µM | CD69, CD69 (gene 969) 7.57 µM | [5] 5.02 µM | [6] 7.58 µM | [7] 7.06 µM | [8] 0.896 µM | [9] 2.72 µM | [10] 4.89 µM

N=C(N)c1ccc(OCCCCCOc2ccc(C(=N)N)cc2)cc1
inactive: [1] | [2] | [3] | CD38, CD38 (gene 952) | CD40, CD40 (gene 958) | [4] | [5] | [6] | [7] | [10]
active: [11] 13.5 µM | CD69, CD69 (gene 969) 1.21 µM | [8] 6.91 µM | [9] 13.6 µM

C[C@]12CC[C@@H]3c4ccc(O)cc4CC[C@H]3[C@@H]1C[C@@H](O)[C@@H]2O
inactive: [11] | [1] | [2] | [3] | CD38, CD38 (gene 952) | CD40, CD40 (gene 958) | CD69, CD69 (gene 969) | [4] | [5] | [6] | [7] | [8] | [9] | [10]

CS(=O)(=O)c1ccc([C@@H](CC2CCCC2)C(=O)Nc2cnccn2)cc1Cl
active: [9] 15.2 µM
inactive: [11] | [1] | [2] | [3] | CD38, CD38 (gene 952) | CD40, CD40 (gene 958) | CD69, CD69 (gene 969) | [4] | [5] | [6] | [8] | [10]
